The results in this text go back to PubChem BioAssay (EPA / NIEHS).

The structures appear in SMILES notation. “And” between values parts separate entries of the source, which are not always exact repeats. Identical values can stand only once. Inconclusive results are not listed. Some structures have more than one record in an assay (separate samples or runs), and their calls can disagree. The source made the active and inactive calls. Rule for the calls, unless noted: active = hit-call score of the fitted dose curve at least 0.9, where 1 is the maximum; inactive = score below 0.9.

Read-out in assay [1]: Interleukin-8 (IL8), CXCL8 (gene 3576)
The assay can be described thus: BSK_3C_IL8: BioMAP Diversity Plus: 3C Assay for Interleukin-8 (IL8) Biomarker Activity (AID 2283020). The note with it: primary human endothelial cells (HUVEC); actives raise or lower the signal. In a few lines: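 Endothelial primary cells of human umbilical vein origin are dosed with chemical; after 24 h the IL-8 biomarker is measured by ELISA, and concentration–response is fitted in both directions versus DMSO.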

Read-out in assay [2]: Monokine induced gamma interferon (MIG), CXCL9 (gene 4283)
The assay can be described thus: BSK_3C_MIG: BioMAP Diversity Plus: 3C Assay for Monokine induced gamma interferon (MIG) Biomarker Activity (AID 2283021).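 For AC50: MIG protein level measured by immunoassay in the treated endothelial cultures.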 The note with it: primary human endothelial cells (HUVEC); actives raise or lower the signal. In a few lines:
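Endothelial primary cells (human umbilical vein) are dosed with test chemical in the 3C system. MIG levels are measured by ELISA at 24 h and fitted in both directions relative to DMSO.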

Assay [3] can be described thus: BSK_3C_SRB: Viability Assessment in the BioMAP Diversity Plus: 3C Assay (AID 2283023).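 Note: fitted both ways against DMSO so a hit may be signal rise or drop.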 The note with it: primary human endothelial cells (HUVEC). The method, boiled down:
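Human umbilical vein endothelial cells in the 3C system, treated 24 h. Total protein measured by 0.1% sulforhodamine B staining after 10% TCA fixation, read at 560 nm; bidirectional fit versus DMSO.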

Read-out in assay [4]: Matrix Metallopeptidase 1 (MMP1), MMP1 (gene 4312)
The assay can be described thus: BSK_BE3C_MMP1: BioMAP Diversity Plus: BE3C Assay for Matrix Metallopeptidase 1 (MMP1) Biomarker Activity (AID 2283024). To be noted: primary human bronchial epithelial cells; actives raise or lower the signal. The method, boiled down: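 MMP1 signal, measured by ELISA after a 24 h chemical exposure of human primary bronchial epithelial cells, is analysed with bidirectional fitting using DMSO as negative control.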

The nature of assay [5]: BSK_3C_Vis: BioMAP Diversity Plus: 3C Assay for Morphology Visualization (AID 2283025).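 Note: fitted both ways so gain or loss versus DMSO counts.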 The note with it: primary human endothelial cells (HUVEC). The method, boiled down: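 Morphology read by light microscopy serves as a background control for the multiplexed 3C assay in human umbilical vein endothelial cells, taken 24 h after dosing, with DMSO as the negative control and bidirectional curve fitting.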

Read-out in assay [6]: Pselectin, SELP (gene 6403)
The assay can be described thus: BSK_4H_Pselectin: BioMAP Diversity Plus: 4H Assay for Pselectin Biomarker Activity (AID 2283026). The note with it: primary human endothelial cells (HUVEC); actives raise or lower the signal. The method, boiled down:
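Endothelial primary cells (human umbilical vein) are dosed, incubated 24 h, and assayed for surface P-selectin by ELISA; responses in either direction are fitted relative to the DMSO negative control.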

Assay [7] can be described thus: BSK_4H_SRB: Viability Assessment in the BioMAP Diversity Plus: 4H Assay (AID 2283027).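 For AC50: curves fitted both ways versus DMSO so AC50 may be loss or gain.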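 Note: cells exposed to compound for 24 h before staining.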 The note with it: primary human endothelial cells (HUVEC). The method, boiled down:
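HUVEC, 24 h post-dose; 10% TCA fix, 0.1% SRB stain, A560 nm. Total protein = overt cytotoxicity, parallel to biomarker read. Bidirectional fit vs DMSO baseline.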

A short description of assay [8]: BSK_BE3C_SRB: Viability Assessment in the BioMAP Diversity Plus: BE3C Assay (AID 2283028).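 For AC50: fitted both ways so AC50 may mark signal gain or loss versus DMSO.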 The note with it: primary human bronchial epithelial cells. In a few lines: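 Human bronchial epithelial primary cells in confluent culture, 24 h after chemical dosing; total protein by 0.1% SRB staining after 10% TCA fixation, read at 560 nm. Bidirectional fitting versus DMSO baseline.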

Read-out in assay [9]: Thrombomodulin, THBD (gene 7056)
Kind of assay: BSK_3C_Thrombomodulin: BioMAP Diversity Plus: 3C Assay for Thrombomodulin Biomarker Activity (AID 2283029). To be noted: primary human endothelial cells (HUVEC); actives raise or lower the signal. The method, boiled down: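 Endothelial cells from umbilical vein are dosed with test chemical and incubated 24 h. Thrombomodulin is then quantified by ELISA, with DMSO serving as negative control and activity baseline.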

Read-out in assay [10]: Urokinase-type plasminogen activator receptor (uPAR), PLAUR (gene 5329)
Kind of assay: BSK_4H_uPAR: BioMAP Diversity Plus: 4H Assay for Urokinase-type plasminogen activator receptor (uPAR) Biomarker Activity (AID 2283030). To be noted: primary human endothelial cells (HUVEC); actives raise or lower the signal. The method, boiled down: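 Human umbilical vein endothelial cells in the 4H system, 24 h after chemical dosing. Cell-surface uPAR measured by ELISA, fitted in both directions versus DMSO; cytotoxicity checked by SRB total protein in parallel cultures.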

Read-out in assay [11]: Vascular endothelial growth factor receptor 2 (Homo sapiens) (UniProt P35968)
The assay can be described thus: BSK_4H_VEGFRII: BioMAP Diversity Plus: 4H Assay for Vascular endothelial growth factor receptor 2 (VEGFR2) Biomarker Activity (AID 2283031).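 For AC50: cell-surface VEGFR2 protein level quantified by ELISA.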 To be noted: primary human endothelial cells (HUVEC); actives raise or lower the signal. The method, boiled down:
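Primary human umbilical vein endothelial cells (4H system), 24 h exposure; cell-surface VEGFR2 measured by ELISA. Bidirectional fitting versus DMSO; cytotoxicity checked in parallel by SRB total-protein staining.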

Read-out in assay [12]: Human Leukocyte Antigen - DR isotype (HLADR), HLA-DRA (gene 3122)
The assay can be described thus: BSK_BE3C_HLADR: BioMAP Diversity Plus: BE3C Assay for Human Leukocyte Antigen - DR isotype (HLADR) Biomarker Activity (AID 2283032). The note with it: primary human bronchial epithelial cells; actives raise or lower the signal. The method, boiled down:
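Chemicals are dosed onto BE3C bronchial epithelial cultures of human origin and left 24 h. HLA-DR is then measured by ELISA, and the endpoint is fitted in both directions using DMSO as the activity baseline.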

Read-out in assay [13]: Vascular cell adhesion molecule 1 (VCAM1), VCAM1 (gene 7412)
Kind of assay: BSK_4H_VCAM1: BioMAP Diversity Plus: 4H Assay for Vascular cell adhesion molecule 1 (VCAM1) Biomarker Activity (AID 2283033).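 For outcome: cell-surface VCAM-1 protein measured by ELISA.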 To be noted: primary human endothelial cells (HUVEC); actives raise or lower the signal. The method, boiled down:
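Chemicals are added to primary human umbilical vein endothelial cells. After 24 h, VCAM-1 levels are measured by ELISA. Values come from bidirectional fitting referenced to DMSO.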

Read-out in assay [14]: Interferon-gamma inducible Protein 10 (IP10), CXCL10 (gene 3627)
Kind of assay: BSK_BE3C_IP10: BioMAP Diversity Plus: BE3C Assay for Interferon-gamma inducible Protein 10 (IP10) Biomarker Activity (AID 2283034). To be noted: primary human bronchial epithelial cells; actives raise or lower the signal. In a few lines: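 IP-10 quantified by ELISA serves as the endpoint. Cells: primary human bronchial epithelium, read 24 h after compound addition. Activity is derived by bidirectional fitting with DMSO as negative control.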

Read-out in assay [15]: Monokine induced gamma interferon (MIG), CXCL9 (gene 4283)
The assay can be described thus: BSK_BE3C_MIG: BioMAP Diversity Plus: BE3C Assay for Monokine induced gamma interferon (MIG) Biomarker Activity (AID 2283035). To be noted: primary human bronchial epithelial cells; actives raise or lower the signal. The method, boiled down: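 Dose cells (human primary bronchial epithelial), incubate 24 h, quantify MIG by ELISA, then fit concentration–response in both directions relative to DMSO control.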

Read-out in assay [16]: Transforming growth factor beta 1 (TGFb1), TGFB1 (gene 7040)
The assay can be described thus: BSK_BE3C_TGFb1: BioMAP Diversity Plus: BE3C Assay for Transforming growth factor beta 1 (TGFb1) Biomarker Activity (AID 2283036;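 for outcome: TGF-b1 protein level measured by ELISA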). The note with it: primary human bronchial epithelial cells; actives raise or lower the signal. The method, boiled down: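 Bronchial epithelial primary cells are treated with test chemical, then TGF-b1 is quantified by ELISA after 24 hours. Values derive from bidirectional fitting against DMSO, with cytotoxicity checked by SRB staining in parallel cultures.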

Read-out in assay [17]: Plasminogen activator inhibitor-1 (PAI1), SERPINE1 (gene 5054)
Kind of assay: BSK_BE3C_PAI1: BioMAP Diversity Plus: BE3C Assay for Plasminogen activator inhibitor-1 (PAI1) Biomarker Activity (AID 2283037). The note with it: primary human bronchial epithelial cells; actives raise or lower the signal. In a few lines:
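Values derive from bidirectional fitting against DMSO baseline of PAI-1 levels, measured by ELISA in human bronchial epithelial cells 24 h after compound addition.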

Read-out in assay [18]: urokinase plasminogen activator (uPA), PLAU (gene 5328)
Kind of assay: BSK_BE3C_uPA: BioMAP Diversity Plus: BE3C Assay for urokinase plasminogen activator (uPA) Biomarker Activity (AID 2283038).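 For outcome: uPA protein level quantified by ELISA in cell cultures; uPA read one day after compound addition.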 To be noted: primary human bronchial epithelial cells; actives raise or lower the signal. In a few lines: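 Primary human bronchial epithelial cells, uPA measured by ELISA 24 h after dosing. Bidirectional change relative to DMSO; cytotoxicity checked in parallel cultures by sulforhodamine B total-protein staining.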

Read-out in assay [19]: Urokinase-type plasminogen activator receptor (uPAR), PLAUR (gene 5329)
The assay can be described thus: BSK_BE3C_uPAR: BioMAP Diversity Plus: BE3C Assay for Urokinase-type plasminogen activator receptor (uPAR) Biomarker Activity (AID 2283039).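 For outcome: cells exposed to compound for one day before measurement.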 To be noted: primary human bronchial epithelial cells; actives raise or lower the signal. In a few lines:
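Steps: dose human primary bronchial epithelial cells, incubate 24 h, measure uPAR by ELISA, then fit gain- or loss-of-signal response bidirectionally relative to DMSO.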

In assay [20] the target is human Vitamin D Receptor (VDR), VDR (gene 7421) (UniProt P11473). Kind of assay: ATG_VDR_TRANS: Attagene TRANS-FACTORIAL HepG2 Assay for human Vitamin D Receptor (VDR) (AID 2283022; active = hit-call score of the fitted dose curve at least 0.9, where 1 is the maximum). The method, boiled down:
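HepG2 cells were transiently transfected with GAL4-UAS reporter units and a chimeric VDR-Gal4 construct, then dosed for 24 hours. Reporter mRNA was quantified by RT-PCR, fluorescent labeling, HpaI digestion and capillary electrophoresis; gain of signal analysed vs DMSO.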

Chain of human Vitamin D Receptor (VDR), VDR (gene 7421) (P11473 whole entry, looked up, the tested form may be a part): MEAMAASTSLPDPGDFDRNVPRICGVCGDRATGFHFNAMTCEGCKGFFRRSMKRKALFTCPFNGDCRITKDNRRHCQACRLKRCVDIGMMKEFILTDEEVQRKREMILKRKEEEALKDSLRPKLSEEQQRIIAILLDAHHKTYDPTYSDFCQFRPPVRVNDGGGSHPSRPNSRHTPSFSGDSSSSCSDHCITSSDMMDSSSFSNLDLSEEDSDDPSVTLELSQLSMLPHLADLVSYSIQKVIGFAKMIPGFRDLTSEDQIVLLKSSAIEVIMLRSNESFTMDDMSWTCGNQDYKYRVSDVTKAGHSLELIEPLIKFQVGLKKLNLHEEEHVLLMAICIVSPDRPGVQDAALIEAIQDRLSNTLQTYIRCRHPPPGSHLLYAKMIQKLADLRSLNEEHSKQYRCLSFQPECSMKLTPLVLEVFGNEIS

As to `CC1=NN(c2ccccc2)C(=O)C1`, the result in assay [1], in assay [2], in assay [3], in assay [4], in assay [5] and in [6] was inactive. The result in assay [7], in assay [8], in assay [9], in assay [10], in [11] and in [12] was inactive. The result in assay [13], in [14], in assay [15], in assay [16], in assay [17] and in assay [18] was inactive. Also, in assay [19], the outcome was inactive.
With `NNC(=O)CCCCC(=O)NN`, the outcome in [20] was inactive.
`COC1=CC(=O)C[C@@H](C)[C@]12Oc1c(Cl)c(OC)cc(OC)c1C2=O`: the result in [1], in [2], in [3], in assay [4], in [6] and in [7] was inactive. Moreover, the result in assay [8], in assay [9], in assay [10], in assay [11], in [12] and in assay [13] was inactive. Besides, the outcome in assay [14], in assay [15], in assay [16], in [17], in assay [18] and in assay [19] was inactive.
With `O=CC(F)(F)C(F)(F)C(F)(F)F`, in assay [20], the result was inactive.
With `NNc1nc(-c2ccc([N+](=O)[O-])cc2)cs1`, the molecule was called inactive in assay [20].
Turning to `Nc1cc(Cl)c(-c2cc(Cl)c(N)cc2Cl)cc1Cl`, the outcome in assay [20] was inactive.
`CCCCCc1ccc(O)cc1`: the AC50 is 11.3 µM (active) in assay [1]; 34.6 µM (active) in assay [2]; 14.5 µM (active) in assay [3]; 30.2 µM (active) in assay [4]; 12.1 µM (active) in assay [5]; 13.3 µM (active) in assay [6]. Besides, the AC50 in assay [7] was 15.8 µM (active); in assay [8] it was 26 µM (active); in [9], 11.7 µM (active); in assay [10] it was 20 µM (active); in assay [12], 27.2 µM (active); in assay [13], 24.9 µM (active). The AC50 in [14] was 16.6 µM (active); in assay [15], 32.8 µM (active); in [16] it was 20 µM (active); in assay [17], 20 µM (active); in [18], 27.2 µM (active); in assay [19], 30.5 µM (active). In assay [11], the result was inactive.
Regarding `CCCCCCCCCCCC`, the outcome in [1], in [2], in assay [4], in assay [6], in assay [7] and in [8] was inactive. Besides, the result in assay [9], in [10], in assay [11], in assay [18] and in [19] was inactive. Further, the AC50 in assay [3] is 31.1 µM (active) and 30.4 µM (active); in [9], 36.5 µM (active); in [11], 28 µM (active); in [12], 5.83 µM (active) and 5.29 µM (active); in [13] it was 33.4 µM (active) and 32.1 µM (active); in assay [14], 7.03 µM (active) and 6.14 µM (active). The AC50 was 9 µM (active) and 9.5 µM (active) in assay [15]; 9.17 µM (active) and 6.53 µM (active) in [17].
